The assay deals with FGR. Particulars: Compound Concentration (nM):1000.
`CN(C)CCNC(=O)Nc1ccc(N(C)c2ccnc(Nc3ccc(CS(C)(=O)=O)cc3)n2)cc1.Cl` [GW830900A]: the “Percent Control” value turned out to be 100%.

As to `C/C(Nc1ccc(S(N)(=O)=O)cc1)=C1/C(=O)Nc2ccccc21` [GW335962X], the “Percent Control” value is recorded as 78%.

On to `Cc1cc(O)cc(C)c1/C=C/c1cncc(C(N)=O)c1` [GW435821X], for which the “Percent Control” value is recorded as 64%.

Consider `COc1cc(C)c(N(C)C(=O)CN(C)C)cc1Nc1nc(Nc2cccc(F)c2C(N)=O)c2cc[nH]c2n1` [GSK2219385], for which the “Percent Control” value is 100%.

Consider `COC(=O)Nc1nc2ccc(Oc3ccc(NC(=O)Nc4cc(C(F)(F)F)ccc4F)cc3)cc2s1.Cl` [GW693917A], for which the “Percent Control” value was found to be 71%.

With `NS(=O)(=O)c1ccc(Nc2ncc(-c3ccccc3)o2)cc1` [GW572399X], the “Percent Control” value turned out to be 98%.

Take `CN(C)c1cc2c(Nc3ccc4c(cnn4Cc4ccccc4)c3)ncnc2cn1` [GW282974X]: the “Percent Control” value is 73%.

As to `CCc1ccc(Oc2nccc(-c3c(-c4ccc(F)cc4)ncn3C3CCNCC3)n2)cc1` [SB-242719], the “Percent Control” value is 87%.

Regarding `Nc1ncnc2occ(-c3ccc(NC(=O)Nc4cc(C(F)(F)F)ccc4F)cc3)c12` [GW770249X], the “Percent Control” value is listed as 100%.

Consider `CN1CCN(C(=O)c2ccc(NC(=O)Nc3ccc(N(C)c4ccnc(Nc5ccc(CS(C)(=O)=O)cc5)n4)cc3)cc2)CC1.Cl` [GW830263A], for which the “Percent Control” value was 57%.

Regarding `COc1cc2ncn(-c3cc(O[C@H](C)c4ccccc4Cl)c(C(N)=O)s3)c2cc1OC` [GSK237701A], the “Percent Control” value is on record as 67%.

Consider `COc1ccc(COc2ccc(Cc3cnc(N)nc3N)cc2OC)cc1` [GW632580X], for which the “Percent Control” value is 81%.

With `CCn1c(-c2nonc2N)nc2c(C#CC(C)(C)O)nc(OCCNC)cc21.Cl` [GSK949675], the “Percent Control” value stood at 100%.

On to `COc1cc(/C=N/Nc2ncnc3[nH]ncc23)ccc1O` [GW578748X], for which the “Percent Control” value was 63%.

Regarding `COc1cc(N2CCN(C(C)C)CC2)ccc1Nc1nc(Nc2ccc(F)cc2C(=O)NC[C@@H](O)CO)c2cc[nH]c2n1` [GSK1392956A], the “Percent Control” value was 81%.

As to `Cl.c1ccc(Cc2nc3ccc(Nc4ncnc5ccccc45)cc3[nH]2)cc1` [GR269666A], the “Percent Control” value was determined as 100%.

In the case of `C[C@@H](Oc1cc(-n2cnc3ccc(OC4CCN(C)CC4)cc32)sc1C(N)=O)c1ccccc1Cl` [GSK579289A], the “Percent Control” value is given as 91%.

Turning to `CC1=C(C(=O)Nc2ccc3[nH]ncc3c2)C(c2ccc(Cl)c(Cl)c2)CC(=O)N1` (stereo not shown) [GSK299115A], the “Percent Control” value came to 86%.

On to `COc1cccc(-n2ncc3c(N/N=C/c4ccncc4)ncnc32)c1` [GW784752X], for which the “Percent Control” value came out at 72%.

Turning to `COc1cc2ncnc(Nc3ccc4c(cnn4Cc4ccccc4)c3)c2cc1OC.Cl` [GW282449A], the “Percent Control” value is 68%.

As to `Cl.O=C(Nc1ccc(Oc2ccc3[nH]c(NC(=O)c4ccco4)nc3c2)cc1)Nc1cc(C(F)(F)F)ccc1F` [GW683134A], the “Percent Control” value is 91%.

`CC(C)COC(=O)c1ccc2c(c1)/C(=C/Nc1ccc(S(N)(=O)=O)cc1)C(=O)N2` [GW416981X]: the “Percent Control” value was 99%.

For `COc1ccc2[nH]c3c4[nH]c5ccc(OC)cc5c4c4c(c3c2c1)C(=O)NC4=O` [GW296115X], the “Percent Control” value came to 68%.

Consider `COc1ccc2c(-c3ccnc(Nc4cccc(OC(F)(F)F)c4)n3)cnn2n1` [GW810372X], for which the “Percent Control” value is 96%.

Turning to `COc1ccc2cc(-c3c(-c4ccncc4)nc(-c4ccc(S(C)(=O)=O)cc4C)n3C)ccc2c1` [SB-633825], the “Percent Control” value is recorded as 63%.

As to `O=C1Nc2ccc(C(=O)c3ccco3)cc2C1=Cc1cc(Cl)c(O)c(Cl)c1` [GW406108X], the “Percent Control” value is 81%.

For `CCS(=O)(=O)c1ccc(OC)c(Nc2ncc(-c3cccc(F)c3)o2)c1` [GW621970X], the “Percent Control” value was determined as 24%.

Take `CC1=C(C(=O)Nc2ccc3[nH]ncc3c2)C(c2ccc3ccccc3c2)CC(=O)N1` (stereo not shown) [GSK270822A]: the “Percent Control” value came to 76%.

With `COc1cc(C=NNc2ncnc3c2cnn3-c2ccccc2)ccc1O` [GW513184X], the “Percent Control” value is on record as 80%.

For `Cl.O=C(O[C@H]1CN[C@H](C#Cc2cc3ncnc(Nc4ccc5c(cnn5Cc5ccccc5)c4)c3s2)C1)N1CCOCC1` [GSK200398A], the “Percent Control” value is listed as 96%.

Regarding `O=C(Nc1n[nH]c2nc(-c3ccc(O)cc3)c(Br)cc12)C1CC1` [SB-725317], the “Percent Control” value came to 100%.

As to `Cl.O=C(Nc1ccc(Oc2ccc3[nH]c(NC(=O)c4ccccc4)nc3c2)cc1)Nc1cc(C(F)(F)F)ccc1F` [GW709042A], the “Percent Control” value stood at 82%.

Turning to `CCS(=O)(=O)c1ccc(OC)c(Nc2ncc(-c3cccc(OC)c3)o2)c1` [GW580509X], the “Percent Control” value turned out to be 41%.

For the compound `COc1ccccc1-c1cc(/C=C2\C(=O)Nc3ncc(Br)cc32)cc(Br)c1O` [GW442130X], the “Percent Control” value amounted to 100%.

Take `NS(=O)(=O)c1ccc(N/N=C2\C(=O)Nc3ccc(C(=O)NCCc4c[nH]cn4)cc32)cc1` [GW300660X]: the “Percent Control” value is listed as 100%.

As to `NS(=O)(=O)c1ccc(N/N=C2\C(=O)Nc3ccc(C(=O)NCc4ccncc4)cc32)cc1` [GW300657X], the “Percent Control” value was 100%.

For the compound `NS(=O)(=O)c1ccc(N/N=C2\C(=O)Nc3ccc(Cl)cc32)cc1` [GW280670X], the “Percent Control” value turned out to be 100%.

For the compound `Cl.O=S1CCN(Cc2ccc(-c3ccc4ncnc(Nc5ccc(OCc6ccccc6)c(F)c5)c4c3)o2)CC1` [GW576924A], the “Percent Control” value stood at 100%.

In the case of `NS(=O)(=O)c1ccc(N/N=C2\C(=O)Nc3ccc(-c4cnco4)cc32)cc1` [GW276655], the “Percent Control” value was 79%.

With `COc1cccc(-c2c[nH]c3c(N/N=C/c4ccncc4)ncnc23)c1` [GW814408X], the “Percent Control” value is on record as 43%.
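Further: KINOMEscan scanMAX binding as percent activity remaining versus control; lower means stronger binding.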
